The list is not random: actives were taken first. Their share in the collection is about 7.3%.
SMN2 splice enh: qHTS Assay for Enhancers of SMN2 Splice Variant Expression | AID 1458, 2008 | hit rate 2.8% among 210,000 | HEK293 SMN2-luciferase splicing reporter, luminescence, 30-36 h | Potency, µM (doses to about 46.1 µM), for inactives: at the highest dose activity change, positive = activation, hits mostly activators; further: % of control where 0% means no effect; nearly all actives have a fitted effect of over 55% in size
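qHTS luciferase splicing reporter: luminescence rises when SMN2 exon 7 is included in transfected HEK293 cells. Compound exposure lasted 30-36 h at 37C, with 4.5 mM final sodium butyrate as control, followed by a ONE-Glo read.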
Rab9 prom act: qHTS Assay for Rab9 Promoter Activators; hit rate 2.8% among 320,000; AID 485297, 2010; Huh7 Rab9 promoter-luciferase reporter, luminescence, 24 h; Potency, µM (top dose mostly 9.22 µM), for inactives: at the top dose activation, negative = inhibition, usual class: activators; further: % of control where 0% means no effect; nearly all actives have a fitted effect of over 60% in size
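Luminescence from Amplite-detected luciferase (10 minutes, ambient) reports Rab9 promoter activation. Before that, stable Rab9-luciferase Huh7 cells (1500/well, reduced-serum OP-MEM I plus 10% FBS) were exposed to compound for 24 hours at 37C.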
ELG1 genotoxic: qHTS screen for small molecules that induce genotoxicity in human embryonic kidney (HEK293T) cells expressing luciferase-tagged ELG1 | HEK293T ELG1-luciferase reporter, luminescence, 16 h | Potency, µM (top dose mostly 46 µM), for the others: top-dose activity change, positive = activation, usual class: activators | hit rate 1.3% among 330,000; further: % of control where 0% means no effect; nearly all actives have a fitted effect of over 60% in size
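After overnight (16 hr) compound treatment at 37 °C, ELG1-luciferase HEK293T cells were lysed with ONE-Glo; luminescence quantified 30 min later at room temperature.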
FLuc modulator: qHTS profiling assay for firefly luciferase inhibitor/activator using purifed enzyme and Km concentrations of substrates (counterscreen for miR-21 project); Luciferin 4-monooxygenase (Photinus pyralis), P08659; purified FLuc, Km substrates, luminescence inhibition; Potency, µM (highest dose often 57.5 µM), for the others: top-dose activity change, negative = inhibition, hits mostly inhibitors; hit rate 6.9% among 360,000; AID 588342, 2011;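 further: plate controls were vehicle for no effect and reference inhibitor for full effect; nearly all actives have a fitted effect of over 55% in size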
Target sequence (P08659 whole entry, looked up): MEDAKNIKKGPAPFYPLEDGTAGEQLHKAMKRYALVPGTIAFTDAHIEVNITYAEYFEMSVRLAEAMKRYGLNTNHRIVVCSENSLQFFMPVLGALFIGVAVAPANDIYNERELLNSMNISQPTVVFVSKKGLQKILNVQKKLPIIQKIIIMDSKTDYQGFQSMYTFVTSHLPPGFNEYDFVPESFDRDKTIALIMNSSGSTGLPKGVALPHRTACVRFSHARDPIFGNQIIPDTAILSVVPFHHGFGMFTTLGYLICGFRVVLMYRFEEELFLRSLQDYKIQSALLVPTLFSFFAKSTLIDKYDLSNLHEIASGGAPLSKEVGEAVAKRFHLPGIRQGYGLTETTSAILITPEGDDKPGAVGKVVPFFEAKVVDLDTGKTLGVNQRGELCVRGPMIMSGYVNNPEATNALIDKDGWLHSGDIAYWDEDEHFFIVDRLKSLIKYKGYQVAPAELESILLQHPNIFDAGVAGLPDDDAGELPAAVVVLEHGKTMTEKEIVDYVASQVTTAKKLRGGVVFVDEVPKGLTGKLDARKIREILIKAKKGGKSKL
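Biochemical qHTS of compounds, final roughly 60 µM downward over six points, against 10 nM purified firefly luciferase using Km concentrations of substrates (10 uM D-luciferin, 10 uM ATP) in Tris acetate pH 7.5 buffer; luminescence output.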
Luc counter: Counterscreen for Luciferase (Kinase-Glo TM) Inhibition | Luciferin 4-monooxygenase (Photuris pensylvanica), Q27757 | Kinase-Glo luciferase, ATP luminescence, 8 min | Potency, µM (doses to about 38.3 µM), for the others: at the top dose activity change, negative = inhibition, most hits filed as inhibitors | hit rate 0.28% among 200,000 | AID 1379, 2008; further: on the % scale 0 is the no-effect control and ±100 the full control effect; nearly all actives have a fitted effect of over 60% in size
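Compounds were added to a substrate mix at pH 7.2 (50 mM imidazole, 10 uM ATP, within the enzyme's linear range), followed by Kinase-Glo detection reagent; luminescence was measured after 8 minutes at ambient temperature.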
NPC1 promoter act: qHTS Assay for NPC1 Promoter Activators. hit rate 2.4% among 320,000. Huh7 NPC1 promoter luciferase reporter, 24 h. Potency, µM (highest dose often 9.22 µM), for inactives: at the top dose activation, usual class: activators; further: % of control where 0% means no effect; nearly all actives have a fitted effect of over 60% in size
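Luminescence read-out of NPC1 promoter-driven luciferase in stably transfected Huh7 cells; compounds delivered in DMSO and left 24 h at 37C, 5% CO2, qHTS titration format.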
Numbers without * were called inactive; ? = inconclusive; nt = not tested or not shown; [ ] = remark or other dose. The call rests on the fitted dose curve; in most records, active means well fitted curve in the direction sought with a large enough effect; inconclusive means small, poorly fitted or top-dose-only effect, or another doubt; inactive means no such curve, though single readings can be large; an effect the other way counts as inactive or inconclusive. Potency means the concentration at half of the fitted maximal effect.

SMILES	SMN2 splice enh	Rab9 prom act	ELG1 genotoxic	FLuc modulator	Luc counter	NPC1 promoter act
O=C(O)c1cccc(N/N=C/c2cccs2)c1	0.14µM*	?	?	0.43µM*	-2%	?
Cc1ccc(NC(=O)CCC(=O)N2CCSc3ccccc32)cc1	nt	nt	nt	-19%	nt	nt
Cn1c(Cl)c(/C=N/OC(=O)c2ccc(Cl)cc2)c2ccccc21	-9%	-2%	-1%	3.4µM*	3%	10%
CNC(=O)c1ccccc1NC(=O)c1cccc(S(=O)(=O)N2CCCCC2)c1	nt	-7%	-7%	0%	nt	-3%
O=C(O)c1ccc(/C=N/NC(=O)c2cc(-c3ccc4c5c(cccc35)CC4)n[nH]2)cc1	4%	-7%	-2%	21µM*	0%	-4%
O=C1N/C(=C\c2nc3ccccc3s2)c2ccccc21	nt	0.28µM*	0.58µM*	0.19µM*	nt	1µM*
CCOC(=O)C1CCN(c2c(Nc3ccc4c(c3)OCCO4)c(=O)c2=O)CC1	-9%	17%	?	21µM*	0%	11%
Cc1c2cnn(CC(=O)N3CCCCC3)c(=O)c2c(C)n1Cc1ccc(Cl)cc1	-12%	nt	nt	0%	nt	nt
CCc1ccc(NC(=O)CCCc2nc(-c3ccco3)no2)cc1	nt	nt	nt	-12%	nt	nt
CCc1nnc(NC(=O)CSc2ccc(-c3ccc(C)cc3)nn2)s1	?	?	?	2.4µM*	-10%	?
CCOc1ccc(CCNC(=O)Cn2nnc(-c3ccc(C(F)(F)F)cc3)n2)cc1OCC	-7%	nt	nt	-2%	nt	nt
CC(C)CC(=O)Nc1cccc(-c2cn3cccnc3n2)c1	nt	nt	nt	24µM*	nt	nt
Cc1nc2nc(-c3cccs3)cn2nc1C	14µM*	0.5µM*	?	11µM*	?	1.4µM*
COc1cccc(NC(=O)COc2ccc(C)cc2)c1	-51%	12%	?	12µM*	-21%	-2%
CC1Cc2cc(/C=C3/SC(=S)NC3=O)ccc2O1 (stereo not drawn)	nt	4µM*	11%	2.7µM*	nt	?
Cc1csc(=O)n1CC(=O)OCc1cccc2ccccc12	-1%	25%	?	15µM*	1%	18%
O=C(Nc1ccc2[nH]c(=S)sc2c1)c1ccccc1	11µM*	?	?	?	0%	2.8µM*
Nc1c(C(=O)c2ccccc2)oc2ccc(Br)cc12	16µM*	3.5µM*	4.6µM*	3µM*	-2%	3.2µM*
COc1ccc(-c2cc3ccc(O)c(CN4CCC(C)CC4)c3oc2=O)cc1OC	nt	nt	nt	-1%	nt	nt
N#CC1=C2SCN(c3ccccc3)CN2C(=O)CC1c1ccccc1Cl (stereo not drawn)	-1%	-1%	5%	?	-2%	-2%
NC(=O)c1c(NC(=O)c2ccccc2)sc2c1CCN(Cc1ccccc1)C2	nt	20%	13%	-2%	nt	3%
CN(C)c1ccc(C(CNS(=O)(=O)c2ccc(Br)cc2)N2CCOCC2)cc1 (stereo not drawn)	nt	nt	nt	-6%	nt	nt
COc1cc2c(cc1OC)-c1cc(Nc3ccc(N(C)C)cc3)nc(=O)n1CC2	nt	-5%	?	12µM*	nt	-3%
O=c1c2[nH]c3ccccc3c2nc(SCc2cccc(F)c2)n1-c1ccccc1	nt	nt	nt	1%	nt	nt
Cc1cccc(-c2nc3cc(NC(=O)c4ccc(OCC(C)C)cc4)ccc3o2)c1	6%	nt	nt	-5%	nt	nt
SMILES	SMN2 splice enh	Rab9 prom act	ELG1 genotoxic	FLuc modulator	Luc counter	NPC1 promoter act
O=C1CCCN1CCC(=O)N1CCCC(CO)(Cc2ccccc2)C1 (stereo not drawn)	nt	3.5µM*	8%[9.26 µM]	17µM*	nt	?
CC(C)CC(=O)NCC1(N(C)C)CCCCC1	nt	nt	nt	-2%	nt	nt
CC1CCc2c(sc(NC(=O)c3nc4ncccn4n3)c2C#N)C1 (stereo not drawn)	nt	4.5µM*	?	7.6µM*	nt	3.2µM*
Cc1ccc(S(=O)(=O)/C(C#N)=C/c2c[nH]c3ccccc23)cc1	-6%	-7%	-5%	1%	-4%	-1%
CCOc1ccc2ccccc2c1/C=N\NC(=O)c1ccc([N+](=O)[O-])cc1	nt	-1%	3%	9.5µM*	nt	0%
O=C1NC(=S)S/C1=C\c1cc2ccccc2nc1N1CCCCC1	nt	-3%	-15%	-1%	nt	-4%
CCCN(CCC)C(=O)CSc1nnc2cc(C)c3ccccc3n12	nt	nt	nt	-2%	nt	nt
Cc1cccc(N2CCN(C(=O)COc3cc4oc(=O)cc(C)c4cc3Cl)CC2)c1C	nt	0%	0%[9.26 µM]	-1%	nt	0%
COc1ccc(Nc2cc(C)c3ccc(O)cc3n2)cc1	nt	-3%	7%	24µM*	nt	5%
COc1ccc2nc(Nc3nc4cc5c(cc4s3)OCO5)sc2c1	?	-1%	16%	-16%	4%	16%
COc1cccc(CC(=O)Nc2ccc(-c3nc4ccccc4s3)cc2)c1	nt	nt	nt	6µM*	nt	nt
O=C(Nc1cccc(C(F)(F)F)c1)N1CC2CCCN2c2ccccc21 (stereo not drawn)	nt	nt	nt	-7%	nt	nt
O=C(N/N=C/c1ccccc1C(F)(F)F)c1ccc2nc[nH]c2c1	nt	?	12%	?	nt	?
CCn1c(NC(=S)Nc2ccccc2)nc2ccccc21	25%	?	3%	3.4µM*	-2%	?
Cc1noc(NS(=O)(=O)c2ccc(NC(=O)c3ccc(F)cc3)cc2)c1C	nt	nt	6%	nt	nt	nt
O=C1/C(=C/c2ccccc2Cl)SC(=S)N1CCC(=O)N1CCCCC1CCO (stereo not drawn)	nt	-5%	-8%	?	nt	-8%
Cc1ccc(NC2=Nc3ccccc3CS2)cc1	nt	0.32µM*	?	0.48µM*	nt	0.32µM*
CCc1ccc(NC(=O)Nc2ccsc2C(=O)OC)cc1	nt	?	2.1µM*	0.34µM*	nt	17%
O=C(CCN1C(=O)/C(=C/c2ccccc2)SC1=S)Nc1ccccn1	nt	-4%	-2%	-12%	nt	-1%
CC(C)CNS(=O)(=O)c1ccc(OCC(=O)Nc2ccc3c(c2)OCCO3)cc1	nt	1%	-2%	1%	5%	-2%
Cc1ccc(/C=C/C(=O)CCC(=O)O)cc1	nt	?	13%	6.7µM*	1%	22%
COc1ccc(/C=C\c2nc(=O)c3ccccc3o2)cc1	nt	?	?	3.8µM*	3%	?
Cc1cc(=O)n2[nH]c(COc3ccccc3)nc2n1	6%	-6%	-5%	?	-6%	1%
Cc1oc2ccc(O)cc2c1C(=O)OC(C)C	-12%	1%	15%	15µM*	-4%	-2%
CCOc1ccc2nc(N3CCC(C(=O)NCCCN4CCOCC4)CC3)sc2c1	nt	3.5µM*	?	8.5µM*	nt	?
